Measurements published in PubChem BioAssay AID1345085 (National Center for Advancing Translational Sciences (NCATS), 2018).
Inconclusive results are not listed. The source made the active and inactive calls. Calls come from the whole dose curve; as a rule, active = well fitted cell-killing curve with a large enough effect; inconclusive = small, poorly fitted or top-dose-only effect, or effect the other way; inactive = no such curve, though single readings can be large or run the other way.

Tested on: Es-2
Assay: Confirmatory qHTS for gynecologic anti-cancer compounds from libraries of approved drugs and bioactive compounds; note: nearly all actives have a fitted effect of over 55% in size
Conditions: gynecologic cancer cell panel viability, ATPlite luminescence, 48 h; series mostly up to 57.6 µM
How it was run: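 ATP-based luminescent viability (ATPlite) after 48 h drug treatment at 37 °C, 5% CO2, across 57.5 uM–0.977 nM in 1:3 steps. Cells seeded at 1,000 per well 16 h beforehand; IC50 values computed, HEK 293T as selectivity control.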
Potency is the fitted concentration of half-maximal effect.

SMILES	Potency
CNCc1ccc(-c2[nH]c3cc(F)cc4c3c2CCNC4=O)cc1	inactive
Cn1cc(-c2ccc3ncc(Cc4ccc5ncccc5c4)n3n2)cn1	inactive
CS(=O)(=O)c1ccc(C(=O)Nc2ccc(Cl)c(-c3ccccn3)c2)c(Cl)c1	inactive
C1CCC(C(CC2CCCCN2)C2CCCCC2)CC1 (configuration not stated)	24.3 µM (active)
Cc1cc(C(C)Nc2ccccc2C(=O)O)c2nc(N3CCOCC3)cc(=O)n2c1 (configuration not stated)	inactive
CCCc1nn(C)c2c(=O)[nH]c(-c3cc(S(=O)(=O)N4CCN(C)CC4)ccc3OCC)nc12	inactive
COc1cc2c(NC3CCN(C(C)C)CC3)nc(C3CCCCC3)nc2cc1OCCCN1CCCC1	12.2 µM (active)
Cc1cc(SCc2sc(-c3ccc(C(F)(F)F)cc3)nc2C)ccc1OCC(=O)O	inactive
COc1ccc2cc3[n+](cc2c1OC)CCc1cc2c(cc1-3)OCO2	inactive
COc1cc(F)c(F)c(Nc2ccc(I)cc2F)c1NS(=O)(=O)C1(CC(O)CO)CC1 (configuration not stated)	3.85 µM (active)
COc1cc2c(Oc3ccc(-c4cnc(Nc5ccc(F)cc5)n(C)c4=O)cc3F)ccnc2cc1OCCCN1CCOCC1	inactive
CC[C@@]1(O)C(=O)OCc2c1cc1n(c2=O)Cc2cc3cc(O)ccc3nc2-1	0.0544 µM (active)
COc1cc(Nc2ncc3c(n2)-c2ccc(Cl)cc2C(c2c(F)cccc2OC)=NC3)ccc1C(=O)O	inactive
CC[C@@]1(O)C(=O)OCc2c1cc1n(c2=O)Cc2cc3c(CN(C)C)c(O)ccc3nc2-1	0.193 µM (active)
Cn1cc(-c2[nH]c3cc(NC(=O)[C@H](N)C4CCCCC4)cc4c3c2C=NNC4=O)cn1	6.85 µM (active)
COc1cccc2c1C(=O)c1c(O)c3c(c(O)c1C2=O)C[C@@](O)(C(=O)CO)C[C@@H]3O[C@H]1C[C@H](N)[C@H](O[C@@H]2CCCCO2)[C@H](C)O1	7.69 µM (active)
Nc1ncn([C@@H]2O[C@H](CO)[C@@H](O)[C@H]2O)c(=O)n1	12.2 µM (active)
CO[C@@]12[C@H](COC(N)=O)C3=C(C(=O)C(C)=C(N)C3=O)N1C[C@@H]1N[C@@H]12	inactive
CC[C@@]1(O)C(=O)OCc2c1cc1n(c2=O)Cc2c-1nc1ccccc1c2/C=N/OC(C)(C)C	0.0153 µM (active)

SMILES	Potency
O=C(O)c1ccc(Nc2ncc3c(n2)-c2ccc(Cl)cc2C(c2c(F)cccc2F)=NC3)cc1	inactive
NS(=O)(=O)c1ccc(Nc2nc(OCC3CCCCC3)c3[nH]cnc3n2)cc1	inactive
Cc1cc(C(=O)N2CCN(c3cccc(Cl)c3)CC2)n(-c2ccccc2)n1	2.43 µM (active)
FC(F)(F)c1ccc(/C=C/c2nc(COc3ccc(CCCCn4ccnn4)cc3)co2)cc1	24.3 µM (active)
CCN(CC)CCOc1ccc(/C(=C(\Cl)c2ccccc2)c2ccccc2)cc1	398 µM (active)
Cc1nc(Nc2n[nH]c3c2CN(C(=O)NC(CN(C)C)c2ccccc2)C3(C)C)c2sccc2n1 (configuration not stated)	4.32 µM (active)
C#C[C@]1(O)CC[C@H]2[C@@H]3CCC4=CC(=O)CC[C@@H]4[C@H]3CC[C@@]21CC	inactive
CCCC(Nc1nc(-c2ccc(NC(=O)NCC)c(OC)c2)ncc1C)c1cccnc1 (configuration not stated)	0.193 µM (active)
Cc1ccccc1C(OCCN(C)C)c1ccccc1 (configuration not stated)	inactive
OCCNC1CCCc2c1[nH]c1ccc(-c3ccccc3)cc21 (configuration not stated)	19.3 µM (active)
CN1CCN(c2ccc(OC(F)(F)F)c(Nc3ncc4c(n3)-c3c(c(C(N)=O)nn3CCO)CC4)c2)CC1	0.217 µM (active)
Cc1ccc(C(=O)Nc2ccc(CN3CCN(C)CC3)c(C(F)(F)F)c2)cc1C#Cc1cnc2[nH]ncc2c1	0.306 µM (active)
COc1ccc2c(c1OC)C(=O)O[C@@H]2[C@H]1c2c(cc3c(c2OC)OCO3)CCN1C	inactive
Cc1ccc(C(=O)Nc2ccc(CN3CCN(C)CC3)c(C(F)(F)F)c2)cc1C#Cc1cnc2cccnn12	6.11 µM (active)
CC(C)n1nc(-c2cc3cc(O)ccc3[nH]2)c2c(N)ncnc21	4.85 µM (active)
O=C(CCCCCCC(=O)Nc1ccccc1)NO	3.06 µM (active)
CCN(CC)CCNC(=O)c1c(C)[nH]c(/C=C2\C(=O)Nc3ccc(F)cc32)c1C	25.1 µM (active)
CNC(=O)c1ccccc1Sc1ccc2c(/C=C/c3ccccn3)n[nH]c2c1	19.3 µM (active)
